According to the supplement of paper PMC6555819:

The sequences below were run on RARg homodimer (NR concentration 270 nM) (assay: PBM binding z-score (relative to random genomic background probes); higher = stronger binding; sequences stand for … in GC…GCGATTGACAGCGTAGAATGAAGG).
Procedure, shortened: (§1)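 Random background probes are the reference for binding z-scores. These scores derive from regression-normalized fluorescence on custom Agilent 4×180K protein-binding microarrays incubated 1 h with ligand-free nuclear receptor dimers. Binding was detected with antibodies against each partner (one per run).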
Sequence TCTATTAGTTAAAGGGCAACCGACGAGTCCGTTT has a PBM binding z-score of 1.42. AGAACGAGGGCACGCTTAGTTGATAGCAGAGTAG showed a PBM binding z-score of 2.33. AGAATGAGGTTACCAAAGATCTGGGAAACGCTTG was tested, and the PBM binding z-score was 1.49. TGTCAAAGTTCAACGGTAACGTAAGTATCCACAC gave a PBM binding z-score of 6.35. Sequence TTACCAAGGTGAAAGATCGTTGATGCACGCCTTG has a PBM binding z-score of 0.398. In the case of CGAACTAGGTCATCCAGGACAGTGTATACATTGA, the PBM binding z-score is reported as 4.85. TCTTGTAGATCTAAGGTTAAGAAAGCCGAAGCCT was tested, and the PBM binding z-score was 0.019. TCTATAAGTTGAAGGGCAACCGACGAGTCCGTTT was tested, and the PBM binding z-score was 1.07. With AGAACGAGGGCACCCTGAGTTGATAGCAGAGTAG the PBM binding z-score was 1.76. GCTAGTTGGTCAGTGAAAGGTCACACACCGGTCG showed a PBM binding z-score of 4.94. Sequence TCTAGAAGGCCAGAGGGTCACTCAAGAGGTACGG has a PBM binding z-score of 2.72. TCATATTGGTAAACAGGTGAAAGTCCGTAAGTTA was tested, and the PBM binding z-score was 0.0109. For CCTCGGAGGACAACAGGAGGTCAGAGATGCCAGA, the PBM binding z-score was 3.31. Work on GCGATTGGGGCATCAGCAGGTTACCATAACTTAA yielded a PBM binding z-score of 0.543. CCTTACGGGTCACTGACAGGTTATAGCCTTTGGA gave a PBM binding z-score of 4.21. TTACCAAGGAGAGCTGAGGTCGTTGATCCAACTC showed a PBM binding z-score of -0.138. For AGTCAAAGTCCATCTAGGTAACGTAAGATATGCT, the PBM binding z-score was 1.09. Sequence CTAACGAGGGCATGAGTTGATAGCAAATGCCGAT has a PBM binding z-score of 1.61. CCGAGTAGGTTATTGGGCATTCAGGCAACGGTGA gave a PBM binding z-score of 0.187. Sequence CCGACTGGGGCATGAGGTTACCATAAGCCAGCCC has a PBM binding z-score of 0.922. Sequence ATCGAAAGATCGAGGTGAGTATAGAGAAAGGGAA has a PBM binding z-score of 0.358. In the case of TATACCGGGTCAAAGGCCAGAGTACGAATGTCGA, the PBM binding z-score is reported as 4.08. For CCTACTGTGCCAAAGGTCATTGATTCCAATGCTC, the PBM binding z-score was 5.21. For GGAACGAGGGCACAGTTGATAGCATCTGTCGACG, the PBM binding z-score was 1.61. Sequence AGAATGAGGTTATACGTTGATCAGGGAAGAAAGT has a PBM binding z-score of 0.994. Work on ATCTGTAGGTTACATCCGGGTCATTCAGGCTATG yielded a PBM binding z-score of 2.18. Work on TCCATTAGTTGATTAGGGCAACCGAAACAGCGGA yielded a PBM binding z-score of 0.556. Work on CCTAGCAGGCCAATCTGGGTCGCTCAAGGCTTGA yielded a PBM binding z-score of -0.21. Sequence ACTATTAGTTGAGACGAGGCCAACCGATAGGTTG has a PBM binding z-score of 0.272. Work on TAGCCTAGGTCAGAGCGGGCCAGTATACGCTATA yielded a PBM binding z-score of 3.13. CCTCGGAGGACAAAAGGTCAGAGCTGTCCGCTTT showed a PBM binding z-score of 5.86. For GCTGCTAGGTCAGGTTGGTCAGCTAGCGGGTACG, the PBM binding z-score was 3.44. Work on CGTCCAAGGTCAGAGAGGTCAGTTAATGCCGAGT yielded a PBM binding z-score of 7.24. AGAACGAGGGCAATGAGTTGACAGCACGGGTGGC gave a PBM binding z-score of 1.73. TCATATAGGAAATACAGGTGAAAGTCGGCATCTA gave a PBM binding z-score of 0.553. Work on TCGAGTACGTTAGGGGCATTCAGAATGGCGTCGA yielded a PBM binding z-score of -0.0328. Work on CCGACTGGGGCAAGGATACCATAACGCACAGCCA yielded a PBM binding z-score of 0.802. With TCTGTTAGTTGAAGGGCAACCGACGAGTCCGTTT the PBM binding z-score was 0.708. ATCTCTAGGTAAGACTAAGTTCAGTGAAGAACGC was tested, and the PBM binding z-score was 0.697.

What follows are sequences tested on RXRa DBDmut IVT, anti-RXR (DBD mutation: RXRa K156A/R161A, NR concentration 90 nM) in the same assay as above.
Procedure, shortened: as §1
TCTATTAGTTAAAGGGCAACCGACGAGTCCGTTT gave a PBM binding z-score of 1.7. AGAACGAGGGCACGCTTAGTTGATAGCAGAGTAG was tested, and the PBM binding z-score was 2.1. AGAATGAGGTTACCAAAGATCTGGGAAACGCTTG gave a PBM binding z-score of 0.786. With TGTCAAAGTTCAACGGTAACGTAAGTATCCACAC the PBM binding z-score was 4.26. For TTACCAAGGTGAAAGATCGTTGATGCACGCCTTG, the PBM binding z-score was -0.161. Sequence CGAACTAGGTCATCCAGGACAGTGTATACATTGA has a PBM binding z-score of 2.47. TCTTGTAGATCTAAGGTTAAGAAAGCCGAAGCCT gave a PBM binding z-score of 1.06. With TCTATAAGTTGAAGGGCAACCGACGAGTCCGTTT the PBM binding z-score was 1.59. AGAACGAGGGCACCCTGAGTTGATAGCAGAGTAG was tested, and the PBM binding z-score was 1.42. Work on GCTAGTTGGTCAGTGAAAGGTCACACACCGGTCG yielded a PBM binding z-score of 0.305. TCTAGAAGGCCAGAGGGTCACTCAAGAGGTACGG showed a PBM binding z-score of 0.844. TCATATTGGTAAACAGGTGAAAGTCCGTAAGTTA showed a PBM binding z-score of 1.5. CCTCGGAGGACAACAGGAGGTCAGAGATGCCAGA gave a PBM binding z-score of 0.124. GCGATTGGGGCATCAGCAGGTTACCATAACTTAA gave a PBM binding z-score of 0.393. With CCTTACGGGTCACTGACAGGTTATAGCCTTTGGA the PBM binding z-score was 2. With TTACCAAGGAGAGCTGAGGTCGTTGATCCAACTC the PBM binding z-score was -0.0158. Work on AGTCAAAGTCCATCTAGGTAACGTAAGATATGCT yielded a PBM binding z-score of 1.23. Sequence CTAACGAGGGCATGAGTTGATAGCAAATGCCGAT has a PBM binding z-score of 2.41. Work on CCGAGTAGGTTATTGGGCATTCAGGCAACGGTGA yielded a PBM binding z-score of 0.421. Work on CCGACTGGGGCATGAGGTTACCATAAGCCAGCCC yielded a PBM binding z-score of -0.569. Sequence ATCGAAAGATCGAGGTGAGTATAGAGAAAGGGAA has a PBM binding z-score of -0.896. Sequence TATACCGGGTCAAAGGCCAGAGTACGAATGTCGA has a PBM binding z-score of 1.38. Sequence CCTACTGTGCCAAAGGTCATTGATTCCAATGCTC has a PBM binding z-score of 2.09. Work on GGAACGAGGGCACAGTTGATAGCATCTGTCGACG yielded a PBM binding z-score of 1.69. For AGAATGAGGTTATACGTTGATCAGGGAAGAAAGT, the PBM binding z-score was 1.71. ATCTGTAGGTTACATCCGGGTCATTCAGGCTATG showed a PBM binding z-score of 1.17. Sequence TCCATTAGTTGATTAGGGCAACCGAAACAGCGGA has a PBM binding z-score of 1.09. CCTAGCAGGCCAATCTGGGTCGCTCAAGGCTTGA was tested, and the PBM binding z-score was -0.847. Sequence ACTATTAGTTGAGACGAGGCCAACCGATAGGTTG has a PBM binding z-score of 0.0149. With TAGCCTAGGTCAGAGCGGGCCAGTATACGCTATA the PBM binding z-score was -0.459. CCTCGGAGGACAAAAGGTCAGAGCTGTCCGCTTT showed a PBM binding z-score of 0.812. Sequence GCTGCTAGGTCAGGTTGGTCAGCTAGCGGGTACG has a PBM binding z-score of 0.414. CGTCCAAGGTCAGAGAGGTCAGTTAATGCCGAGT was tested, and the PBM binding z-score was 3.83. Work on AGAACGAGGGCAATGAGTTGACAGCACGGGTGGC yielded a PBM binding z-score of 1.54. With TCATATAGGAAATACAGGTGAAAGTCGGCATCTA the PBM binding z-score was 2.12. TCGAGTACGTTAGGGGCATTCAGAATGGCGTCGA showed a PBM binding z-score of 3.64. Sequence CCGACTGGGGCAAGGATACCATAACGCACAGCCA has a PBM binding z-score of -0.717. For TCTGTTAGTTGAAGGGCAACCGACGAGTCCGTTT, the PBM binding z-score was 1.1. In the case of ATCTCTAGGTAAGACTAAGTTCAGTGAAGAACGC, the PBM binding z-score is reported as 0.96.
